About 83,000 compounds went through this panel and 20% of them were active in at least one assay; those are over-represented in the sample as a whole.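 Testing used 96-well plates and a 48-hour single-concentration exposure. Example: -40 means 40% of the starting cells died.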 Unmarked numbers belong to inactive results. Activity calls are given as the source filed them. How the source made its calls: active means growth percent below 10; inactive means the rest.
Assays:
Experiment in all cases: NCI-60 one-dose screen, 48 h (100 = growth as untreated, 0 = no growth, -100 = all killed)
Settings in all cases: 10 µM unless noted
NCI-H23 lung = system: NCI-H23 lung
NCI-H226 lung = system: NCI-H226 lung
NCI-H322M lung = system: NCI-H322M lung
HOP-62 NSCLC = system: HOP-62 NSCLC
NCI-H460 lung = system: NCI-H460 lung
HOP-92 NSCLC = system: HOP-92 NSCLC
NCI-H522 lung = system: NCI-H522 lung
A549/ATCC NSCLC = system: A549/ATCC NSCLC
786-0 renal = system: 786-0 renal
COLO 205 colon = system: COLO 205 colon
DU-145 prostate = system: DU-145 prostate
K-562 leukemia = system: K-562 leukemia
MALME-3M melanoma = system: MALME-3M melanoma
MDA-MB-231 breast = system: MDA-MB-231 breast
RXF 393 renal = system: RXF 393 renal
SF-295 CNS = system: SF-295 CNS
SF-539 CNS = system: SF-539 CNS
UACC-257 melanoma = system: UACC-257 melanoma
M14 melanoma = system: M14 melanoma
SF-268 CNS = system: SF-268 CNS

## C=C(CN1CCN(c2cccc(C(F)(F)F)n2)CC1)c1ccc(C(=O)Nc2ccccc2N)cc1
NCI-H23 lung
  growth: 35.5%
NCI-H226 lung
  growth: 84.2%
NCI-H322M lung
  growth: 45.8%
HOP-62 NSCLC
  growth: 20.6%
NCI-H460 lung
  growth: 7.02% (active)
HOP-92 NSCLC
  growth: -12.1% (active)
NCI-H522 lung
  growth: -45.3% (active)
A549/ATCC NSCLC
  growth: 27.3%
786-0 renal
  growth: 7.8% (active)
COLO 205 colon
  growth: 1.41% (active)
DU-145 prostate
  growth: -23.7% (active)
K-562 leukemia
  growth: 3.45% (active)
MALME-3M melanoma
  growth: 20%
MDA-MB-231 breast
  growth: 33.5%
RXF 393 renal
  growth: -19.5% (active)
SF-295 CNS
  growth: 8.13% (active)
SF-539 CNS
  growth: 6.53% (active)
UACC-257 melanoma
  growth: 16.6%
M14 melanoma
  growth: 18.5%

## CCCCCCCCOC(=O)CC[C@@H](C)[C@H]1CC[C@H]2[C@@H]3[C@H](OC(=O)CCN)C[C@@H]4C[C@H](OC(=O)CCN)CC[C@]4(C)[C@H]3C[C@H](OC(=O)CCN)[C@]12C
NCI-H23 lung
  growth: 90.3%
NCI-H226 lung
  growth: 89.8%
NCI-H322M lung
  growth: 71.4%
HOP-62 NSCLC
  growth: 37.7%
NCI-H460 lung
  growth: 73.7%
HOP-92 NSCLC
  growth: 40.7%
NCI-H522 lung
  growth: 10.8%
A549/ATCC NSCLC
  growth: 81.3%
786-0 renal
  growth: 99.1%
COLO 205 colon
  growth: 66.4%
DU-145 prostate
  growth: 74.4%
K-562 leukemia
  growth: -74.5% (active)
MALME-3M melanoma
  growth: 67.8%
MDA-MB-231 breast
  growth: 69.3%
RXF 393 renal
  growth: 109%
SF-268 CNS
  growth: 69.7%
SF-539 CNS
  growth: 56.3%
M14 melanoma
  growth: 84.4%

## Cc1sc2nc3[nH]/c(=C\c4ccc(Cl)cc4)c(=O)n3c(=O)c2c1C
NCI-H23 lung
  growth: 103%
NCI-H226 lung
  growth: 100%
NCI-H322M lung
  growth: 103%
HOP-62 NSCLC
  growth: 110%
NCI-H460 lung
  growth: 104%
HOP-92 NSCLC
  growth: 92.7%
NCI-H522 lung
  growth: 88.1%
A549/ATCC NSCLC
  growth: 94.1%
786-0 renal
  growth: 95.1%
COLO 205 colon
  growth: 112%
DU-145 prostate
  growth: 109%
K-562 leukemia
  growth: 101%
MALME-3M melanoma
  growth: 102%
MDA-MB-231 breast
  growth: 111%
RXF 393 renal
  growth: 99.5%
SF-268 CNS
  growth: 102%
SF-539 CNS
  growth: 103%
M14 melanoma
  growth: 103%

## CCC(C)[C@@H]1NC(=O)[C@@H]2CCCN2C(=O)[C@H](Cc2ccccc2)NC(=O)[C@@H]2CCCN2C(=O)[C@H](Cc2ccccc2)NC(=O)[C@@H]2CCCN2C(=O)[C@H](Cc2ccccc2)NC1=O (stereo not given in full)
NCI-H23 lung
  growth: 113%
NCI-H226 lung
  growth: 109%
NCI-H322M lung
  growth: 127%
HOP-62 NSCLC
  growth: 103%
NCI-H460 lung
  growth: 104%
HOP-92 NSCLC
  growth: 95.3%
NCI-H522 lung
  growth: 96.3%
A549/ATCC NSCLC
  growth: 101%
786-0 renal
  growth: 109%
COLO 205 colon
  growth: 108%
DU-145 prostate
  growth: 118%
K-562 leukemia
  growth: 91.5%
MALME-3M melanoma
  growth: 126%
MDA-MB-231 breast
  growth: 104%
RXF 393 renal
  growth: 111%
SF-268 CNS
  growth: 119%
SF-539 CNS
  growth: 109%
M14 melanoma
  growth: 105%

## O=C1Nc2ccccc2/C1=C/C(=N/c1nnc(-c2ccc(Cl)cc2)s1)c1ccccc1
NCI-H23 lung
  growth: 29.1%
NCI-H226 lung
  growth: 84.3%
NCI-H322M lung
  growth: 77%
HOP-62 NSCLC
  growth: 51.5%
NCI-H460 lung
  growth: 63.7%
HOP-92 NSCLC
  growth: 26.3%
NCI-H522 lung
  growth: -95.7% (active)
A549/ATCC NSCLC
  growth: 82.6%
786-0 renal
  growth: -56.9% (active)
COLO 205 colon
  growth: 0.635% (active)
DU-145 prostate
  growth: 30.5%
K-562 leukemia
  growth: 8.67% (active)
MALME-3M melanoma
  growth: -26.5% (active)
MDA-MB-231 breast
  growth: 35.5%
RXF 393 renal
  growth: -63.3% (active)
SF-268 CNS
  growth: 55.9%
SF-539 CNS
  growth: 27.9%
M14 melanoma
  growth: 52.2%

## COc1ccc(/C=C2\N=C3SC=C(N)N3C2=O)cc1
NCI-H23 lung
  growth: 23.6%
NCI-H226 lung
  growth: 51.6%
NCI-H322M lung
  growth: 46.6%
HOP-62 NSCLC
  growth: 40.2%
NCI-H460 lung
  growth: 17.3%
HOP-92 NSCLC
  growth: -8.02% (active)
NCI-H522 lung
  growth: -54.5% (active)
A549/ATCC NSCLC
  growth: 32.8%
786-0 renal
  growth: 33.2%
COLO 205 colon
  growth: 12.5%
DU-145 prostate
  growth: 26.5%
K-562 leukemia
  growth: 5.29% (active)
MALME-3M melanoma
  growth: -15.3% (active)
MDA-MB-231 breast
  growth: 42.5%
RXF 393 renal
  growth: -21.2% (active)
SF-268 CNS
  growth: 37.3%
SF-539 CNS
  growth: 26.7%
M14 melanoma
  growth: 24.8%

## O=c1c2cccc3c(Nc4ccccn4)ccc(c32)c2nc3ccccc3n12
NCI-H23 lung
  growth: 60.6%
NCI-H226 lung
  growth: 69.7%
NCI-H322M lung
  growth: 74.5%
HOP-62 NSCLC
  growth: 67.8%
NCI-H460 lung
  growth: 52.7%
HOP-92 NSCLC
  growth: 54.9%
NCI-H522 lung
  growth: 56.6%
A549/ATCC NSCLC
  growth: 70.9%
786-0 renal
  growth: 88.4%
COLO 205 colon
  growth: 71%
DU-145 prostate
  growth: 91.8%
K-562 leukemia
  growth: 46.5%
MALME-3M melanoma
  growth: 86.3%
MDA-MB-231 breast
  growth: 70.6%
RXF 393 renal
  growth: 108%
SF-268 CNS
  growth: 87.2%
SF-539 CNS
  growth: 85.7%
M14 melanoma
  growth: 91%

## O=c1c2cccc3c(NC4CCCCC4)ccc(c32)c2nc3ccccc3n12
NCI-H23 lung
  growth: 46%
NCI-H226 lung
  growth: 72%
NCI-H322M lung
  growth: 82.3%
HOP-62 NSCLC
  growth: 90.6%
NCI-H460 lung
  growth: 34.7%
HOP-92 NSCLC
  growth: 48.4%
NCI-H522 lung
  growth: 61.5%
A549/ATCC NSCLC
  growth: 66.5%
786-0 renal
  growth: 108%
COLO 205 colon
  growth: 75.6%
DU-145 prostate
  growth: 98.7%
K-562 leukemia
  growth: 66.9%
MALME-3M melanoma
  growth: 96.1%
MDA-MB-231 breast
  growth: 82.3%
RXF 393 renal
  growth: 112%
SF-268 CNS
  growth: 99.5%
SF-539 CNS
  growth: 96.2%
M14 melanoma
  growth: 86.7%

— PubChem BioAssay (NCI)
